Screening results (PubChem)
The full list was thinned out, with hits kept by preference.
Dicer processing: blocks human Dicer maturation of pre-miR-21 | cat-ELCCA pre-miR-21 Dicer processing, chemiluminescence; hits give high values | AID 1347074 | 6% of 47,000 active | Q9UPY3 | z-score at 25 µM; in the data active means z-score above about 3, passing the limit was not always enough;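 further: higher signal means more uncleaved substrate so more Dicer inhibition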
Large screens that a line does not name were inactive.

O=C(CCn1nnc(-c2cccc(Cl)c2Cl)n1)NNC(=S)Nc1ccc(Cl)c(Cl)c1	Dicer processing 9.4
COC(=O)c1cc(NS(=O)(=O)c2ccc(Br)cc2)cc(C(=O)OC)c1	Dicer processing 3.9
COc1ccc(NC2=CC(=O)CC(C)(C)C2)cc1	none
O=C(Cn1c(=O)sc2ccccc21)Nc1nccs1	none
COC(=O)c1ccc(C(=O)OC)c(NC(=O)C2CC3CCC2C3)c1 (centres undefined)	Dicer processing 4.3
Cc1[nH]n(-c2c(Cl)cc(C(F)(F)F)cc2Cl)c(=O)c1N=Nc1ccccc1	none
CCc1c(O)nc(SCC(=O)N2CCc3ccccc32)n(-c2ccc(F)cc2)c1=O	none
COC(=O)C1=C(C)NC2=C(C(=O)CC(C)(C)C2)C1c1ccccn1 (centres undefined)	none
Cc1cccc(Cl)c1NNC(=O)Nc1c([N+](=O)[O-])c(C)nn1C	none
NN/C(N)=N/C(N)=Nc1ccccc1F	none
COC(=O)Oc1ccc2c(=O)c(-c3ccccc3)coc2c1	none
O=C(Nc1nc(-c2ccc(Cl)cc2Cl)cs1)c1ccc(C(F)(F)F)cc1	none
CCOc1ccc(S(=O)(=O)N2CCSC2c2ccc(OC)c(OC)c2)cc1 (centres undefined)	Dicer processing 3.3
O=C1CC(c2ccccc2)Sc2nc(-c3cccc4ccccc34)nn21 (centres undefined)	none
CCC(=O)Nc1sc(C(=O)OC)c(C)c1C(=O)OC	none
CCN1CCN(C(=O)CN2C(=O)c3cccc4cccc2c34)CC1	none
COc1ccc(C2c3c(oc4ccc(C)cc4c3=O)C(=O)N2Cc2ccc3c(c2)OCO3)cc1 (centres undefined)	none
CN(C)C(=O)C(=O)c1c(-c2ccc(Cl)cc2)[nH]c2ccccc12	none
N/C(=N/O)c1cnc2n(c1=O)CCS2	none
CSc1ssc(=Nc2ccc(C)c(Cl)c2)c1-c1ccccc1	none
Cc1ccc2c(c1)c(C)c(C)n2CC(O)CN1CCOCC1 (centres undefined)	Dicer processing 4.6
Cc1nnc(SCC(=O)Nc2ccc3c(c2)OCO3)s1	none
Cc1ccc2oc(-c3ccc(N)cc3)nc2c1	none
CCN1CN=C(SCc2ccc(Cl)cc2)NC1	none
CCCCCc1ccc(C(=O)NCc2cccs2)cc1	none
CCOC(=O)c1sc(NC(=O)CSc2nc(C)cc(=O)[nH]2)nc1C	none
O=C(Nc1ccc(OC(F)(F)F)cc1)Nc1ccc2ccccc2n1	none
COc1cc(C2Nc3c(C)cccc3-c3cc(C)nn32)ccc1O (centres undefined)	none
S=c1[nH]nc(-c2c(-c3ccccc3)c(-c3ccccc3)nn3nnnc23)o1	none
COc1cccc([C@@H]2Nc3ccc(C(=O)O)cc3[C@@H]3C=CC[C@@H]32)c1	none
OC(COC1=NCNc2cc(Cl)ccc21)c1ccc(F)cc1 (centres undefined)	none
CC1(C)C=Cc2cc(/C(N)=N/O)ccc2O1	none
Clc1ccccc1CN1CCN(Cc2cccnc2)CC1	none
Cc1ccc(S(=O)(=O)N(C(=O)c2ccncc2)c2ccc3oc(=O)sc3c2)c(C)c1	Dicer processing 7.7
COc1ccc(/C=C/c2sc(C)c(C)[n+]2C)cc1	none
COC(=O)C1=C(C(=O)OC)SC(=C2C(=S)C(C)(C)N(C(=O)C3CC3)c3ccccc32)S1	none
Cc1ccc(NC(=O)CC(C)CC(=O)O)cc1 (centres undefined)	none
CN(C)c1ccc(-c2nc3n(n2)C(c2cccnc2)C2=C(CCCC2=O)N3)cc1 (centres undefined)	none
Cn1c(-c2ccc(Br)cc2)cnc1NCc1ccc(F)cc1	Dicer processing 3.1
O=c1cc(-c2ccccc2)nc2cc(-c3ccccc3)[nH]n12	none
C=CCSc1nnc2c(n1)OC(C)=Nc1ccccc1-2	none
COc1cccc(-c2nc(-c3ccccc3)no2)c1	none
Cc1nn(-c2ccccc2)c(NCCO)c1[N+](=O)[O-]	none
O=S(=O)(NCCCCNS(=O)(=O)c1cccc2cccnc12)c1cccc2cccnc12	Dicer processing 5.5
CCC(=O)Nc1cc(OC)cc(OC)c1	none
COc1ccc(C2Oc3ccccc3C3CC(c4cc(OC)ccc4O)=NN32)cc1 (centres undefined)	Dicer processing 9.8
Cc1cc(C)nc(SCC(=O)c2ccccc2)n1	none
COc1cc([N+](=O)[O-])c(C)cc1Sc1ccc(C)cc1	none
COc1ccc(CSc2nc(C)[nH]c2[N+](=O)[O-])cc1Br	none
Cc1ccc(Nc2sc(C(=O)c3ccc(Br)cc3)c(N)c2C(N)=O)c(C)c1	none
Nc1ncnc(Nc2nc(-c3ccccc3)cs2)n1	none
OCCSc1nc2ccccc2n1Cc1ccccc1	none
Cc1ccc(-c2nc3cc(N)ccc3o2)cc1	Dicer processing 4.7
CNC(=O)c1c(N)sc2c1CCCC2	none
CS(=O)(=NS(=O)(=O)c1cc(Cl)ccc1Cl)c1ccc(Cl)cc1 (centres undefined)	Dicer processing 4.1
COc1ccccc1C1SCCN1S(=O)(=O)c1ccc(Cl)cc1 (centres undefined)	none
CCCCN1C(=O)C(O)(CC(=O)c2c(C)n[nH]c2C)c2cc(Br)ccc21 (centres undefined)	none
CC[C@H](C)[C@H](NC(=O)OCC1c2ccccc2-c2ccccc21)C(=O)O	none
Cn1nccc1C(=O)Nc1ccc(Cl)cc1	none
Cc1cc(C)c2c(=O)n(C(=O)c3ccccc3)sc2n1	none
Cc1cc(NNS(=O)(=O)c2ccc(Cl)cc2)nc2c1c(C)nn2C	Dicer processing 4.4
CCOC(=O)NC(=S)Nc1ccc(N2CC(C)OC(C)C2)cc1 (centres undefined)	none
C=CCNC(=O)C(=O)NCCc1c[nH]c2ccccc12	Dicer processing 3.7
O=C(CSc1nc2ccccc2[nH]1)Nc1nc2ccccc2s1	none
Cc1ccc(C2CC(C(F)(F)F)n3ncc(C(=O)N4CCCCC4)c3N2)cc1 (centres undefined)	Dicer processing 3
N#Cc1cnc2cc(-c3ccccc3)nn2c1N	none
CCC(C)OC(=O)Cn1nnc2sc3c(c2c1=O)CCC(C)C3 (centres undefined)	none
CCOC(=O)C(C#N)C1(c2c(C)[nH]n(-c3ccccc3)c2=O)C(=O)N(c2ccccc2)N=C1C (centres undefined)	none
N#CC(C(=O)C1CC1)=C1SCCCS1	none
Cc1nn(C)cc1CNC(=O)c1cnn2c1NC(c1ccc(Br)cc1)CC2C(F)(F)F (centres undefined)	none
Cc1cc(N=C(N)N=C(N)N)ccc1Br	none
Cc1cc(C)nc(NC2=NCC(=O)N2c2ccccc2Cl)n1	none
Oc1ccccc1C1=NN2C(C1)c1cc(Br)ccc1OC2c1ccsc1 (centres undefined)	Dicer processing 4.2
Clc1ccc2c(c1)C1CC(c3ccccc3)=NN1C(c1ccncc1)O2 (centres undefined)	Dicer processing 15
O=S(=O)(c1ccc(-n2cccn2)cc1)N1CCN(C2c3ccccc3-c3ccccc32)CC1	none
COc1ccccc1CC(=O)Nc1ccc2ccccc2n1	none
CC(C)C[C@H](NC(=O)[C@@H](O)[C@H](N)Cc1ccccc1)C(=O)O	none
CC(C)COC(=O)Cn1nnc2sc3c(c2c1=O)CCC(C)C3 (centres undefined)	none
Cc1c2c(=O)n(-c3ccccc3)[nH]c2cc(=O)n1CCc1c[nH]c2ccccc12	Dicer processing 3.01
COc1ccc(Nc2c(Cl)cc(OC)cc2Cl)cc1	none
COc1cccc(C2C3=C(CCCC3=O)NC3=C2C(=O)c2ccccc23)c1 (centres undefined)	none
